Shown are actives, neighbours in structure and some others; about 0.87% of the full set was active somewhere.
EPAC2 antagonist: qHTS for Antagonist of cAMP-regulated guanine nucleotide exchange factor 2 (EPAC2): primary screen; Rap guanine nucleotide exchange factor 4 (Homo sapiens), Q8WZA2; EPAC2 GEF exchange of Rap1B-BODIPY-GDP, fluorescence; Potency, µM (doses to about 114 µM), usual class: inhibitors; 360,000 compounds, 0.18% hits; further: nearly all actives have a fitted effect of over 45% in size
FBPA coupling cs: qHTS Assay for Inhibitors of Fructose-1,6-bisphosphate Aldolase from Giardia Lamblia: Coupling assay counterscreen | coupling enzyme system counterscreen, AmpLite Red fluorescence | activity change, negative = inhibition, % at 58.2 µM, hits read low | 290,000 compounds, 0.67% hits; in the data active means activity change below about -30%
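Fluorescence at 525 nm excitation and 598 nm emission measured inhibition of the coupled detection system without aldolase. Compounds (at 57.5 uM final) were preincubated 10 min at room temperature with coupling enzyme reagent before a 20 min substrate/AmpLite Red step.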
EPAC1 antag: qHTS for Antagonist of cAMP-regulated guanine nucleotide exchange factor 3 (EPAC1): primary screen | Rap guanine nucleotide exchange factor 3 (Homo sapiens), O95398 | EPAC1 GEF assay, Rap1b-BODIPY-GDP exchange fluorescence | Potency, µM (titrated, usually from 115 µM), most hits filed as inhibitors | 360,000 compounds, 0.14% hits | AID 720709, 2013; further: nearly all actives have a fitted effect of over 50% in size
Target sequence (O95398 whole entry, looked up): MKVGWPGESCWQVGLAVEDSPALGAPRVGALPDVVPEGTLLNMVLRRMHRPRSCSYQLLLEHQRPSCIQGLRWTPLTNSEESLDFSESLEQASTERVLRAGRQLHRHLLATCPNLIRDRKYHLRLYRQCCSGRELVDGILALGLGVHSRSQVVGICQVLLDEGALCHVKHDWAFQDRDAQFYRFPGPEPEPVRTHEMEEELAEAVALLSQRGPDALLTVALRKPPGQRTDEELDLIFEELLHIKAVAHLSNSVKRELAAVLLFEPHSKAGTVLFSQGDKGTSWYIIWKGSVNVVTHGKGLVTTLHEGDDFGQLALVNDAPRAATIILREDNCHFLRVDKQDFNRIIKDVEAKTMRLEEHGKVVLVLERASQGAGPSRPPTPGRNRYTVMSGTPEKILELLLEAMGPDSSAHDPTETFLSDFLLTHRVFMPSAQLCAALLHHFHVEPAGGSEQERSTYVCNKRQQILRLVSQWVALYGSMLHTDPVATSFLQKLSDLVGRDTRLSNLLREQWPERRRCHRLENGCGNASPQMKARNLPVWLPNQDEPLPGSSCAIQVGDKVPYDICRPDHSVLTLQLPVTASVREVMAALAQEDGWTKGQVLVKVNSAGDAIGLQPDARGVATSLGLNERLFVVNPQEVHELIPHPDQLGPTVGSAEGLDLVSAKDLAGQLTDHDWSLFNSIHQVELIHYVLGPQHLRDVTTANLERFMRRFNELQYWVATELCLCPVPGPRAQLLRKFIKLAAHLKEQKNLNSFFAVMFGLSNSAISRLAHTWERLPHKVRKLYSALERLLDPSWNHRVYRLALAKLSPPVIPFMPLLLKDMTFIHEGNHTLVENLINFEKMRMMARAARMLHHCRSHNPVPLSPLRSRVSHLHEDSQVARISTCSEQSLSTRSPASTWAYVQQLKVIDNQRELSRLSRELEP
EPAC2 ag: qHTS for Agonist of cAMP-regulated guanine nucleotide exchange factor 4 (EPAC2): primary screen; Rap guanine nucleotide exchange factor 4 (Homo sapiens), Q8WZA2; EPAC2 activation, biochemical qHTS; response scale: 100% = 6.5 mM cAMP response; Potency, µM (titrated, usually from 154 µM), most hits filed as activators; 360,000 compounds, 0.079% hits; AID 720711, 2013; further: nearly all actives have a fitted effect of over 50% in size
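In this primary screen, activation is scored as increased exchange of BODIPY-GDP from Rap1B by 100 nM EPAC2, with 50 uM GDP as competitor. Signal is normalized to the 6.5 mM cAMP agonist control.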
USP1 inh: Inhibitors of USP1/UAF1: Primary Screen; Ubiquitin carboxyl-terminal hydrolase 1 (Homo sapiens), O94782; recombinant USP1/UAF1, Ub-Rhodamine cleavage fluorescence; Potency, µM (titrated, usually from 57.1 µM), hits mostly inhibitors; 390,000 compounds, 0.23% hits; AID 743255, 2014; further: nearly all actives have a fitted effect of over 60% in size
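USP1/UAF1 complex (1 nM) preincubated 15 min at room temperature with compound, then Ub-Rho substrate (150 nM final) added. Kinetic fluorescence at 480/540 nm over 6 reads at 60 s intervals; 50 mM HEPES pH 7.8, 0.5 mM EDTA, 0.1 mg/ml BSA, 1 mM TCEP, 0.01% Tween-20.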
EPAC1 ag: qHTS for Agonist of cAMP-regulated guanine nucleotide exchange factor 3 (EPAC1): primary screen; 360,000 compounds, 0.073% hits; AID 720707, 2013; Potency, µM (series often up to 154 µM), hits mostly activators; EPAC1 agonist qHTS, biochemical assay; response scale: 100% = response to 6.5 mM cAMP; further: nearly all actives have a fitted effect of over 60% in size
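EPAC1 100 nM, Rap1B–BODIPY-GDP 250 nM, unlabeled GDP 50 uM; compound titration; 5 min RT; kinetic read ex480/em540 at 5-min intervals ×30 min; data normalized to 6.5 mM cAMP agonist control.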
Hits are given with their value; – = inactive; ? = inconclusive; · = no result given; ! = a repeat was not active. Unless noted, the call rests on the fitted dose curve; in most records, active means well fitted curve in the direction sought with a large enough effect; inconclusive means small, poorly fitted or top-dose-only effect, or another doubt; inactive means no such curve, though single readings can be large; an effect the other way counts as inactive or inconclusive.

SMILES	EPAC2 antagonist	FBPA coupling cs	EPAC1 antag	EPAC2 ag	USP1 inh	EPAC1 ag
COc1ccc(-n2nc3cc(C)c(N)c(Br)c3n2)cc1	–	-50	–	–	–	–
O=C(N/N=C\c1c(O)ccc2ccccc12)c1cncc(Br)c1	–	–	–	?	32µM	?
CCN1/C(=C/C=C/c2oc3ccc4ccccc4c3[n+]2CC)Oc2ccc3ccccc3c21	?	–	?	?	–	–
CCCSc1oc(-c2ccco2)nc1S(=O)(=O)c1ccccc1	–	-36	–	–	–	–
CN(C)c1cccc2c1c(NC(=O)Nc1ccc(F)cc1F)nn2C	–	–	–	–	–	–
COC(=O)CN1C(=O)S/C(=C/c2ccc(N3CCCCC3)o2)C1=O	–	-43	–	–	28µM	–
COc1cc(-c2coc3cc(OCc4ccccc4)c(OC)c(O)c3c2=O)cc(O)c1OC	·	–	·	·	·	·
CCCCN1C(=O)/C(=C/C=C2\SCCN2C)SC1=S	–	–	–	–	–	–
CSc1ncnc2c1ncn2CCCN[C@H](C)c1cccc2ccccc12	–	·	–	–	–	–
Cc1ccccc1NC(=O)CSc1ccc(-c2cccnc2)nn1	–	–	–	–	–	–
COc1ccc(CCNC(=O)c2nc(SCc3ccccc3F)ncc2Cl)cc1OC	·	·	·	·	–	·
NS(=O)(=O)c1ccc(NC(=O)Cc2c(F)cccc2Cl)cc1	28µM	–	–	–	–	–
C=CCOc1ccc(/C=C2\SC(=S)N(NS(=O)(=O)c3ccc(C)cc3)C2=O)cc1	–	–	50.1µM	–	?	–
C=CCN1C(=O)/C(=C/c2ccc(O)c(OC)c2)S/C1=N/c1nccs1	–	–	–	–	?	–
CN(C)c1nc(Oc2ccc(=O)[nH]n2)nc(N2CCOCC2)n1	25µM	–	–	–	–	–
CCOC(=O)/C(=C/c1ccc(N2CCC(c3ccccc3)=N2)cc1)C(C)=O	–	–	–	100µM	4.5µM	?
CC(C)Cn1c2c(c(O)c(C(=O)Nc3ccc(F)cc3)c1=O)CCCC2	–	–	–	–	–	–
CC(C)CCN1CCc2nc(COc3ccccc3)c3c(c2C1)COC(C)C3 (stereo not given)	·	–	·	·	·	·
Cc1ncc(CO)c2c1OC(C)(C)OC2	–	–	–	–	–	–
COc1ccccc1C=C1SC(=S)NC1=O	–	·	?	–	–	–
COc1cc(C2=NOC(C(=O)Nc3ccc4c(c3)OCO4)C2)cc(OC)c1OC (stereo not given)	–	–	–	–	–	–
NC(=O)C1CCN(C2=C(NS(=O)(=O)c3ccc(Cl)cc3)C(=O)c3ccccc3C2=O)CC1	–	-30	–	–	?	–
CCOC(=O)c1ccc(NC2=CC(=O)C(=O)c3ccccc32)cc1	–	·	–	–	7.9µM	–
COC(=O)C1=C(C)OC(N)=C(C#N)C1c1ccccc1F (stereo not given)	–	–	–	–	–	–
CC(C)c1cc[n+](-c2nc([O-])sc2C=O)cc1	–	-40	–	–	–	–
SMILES	EPAC2 antagonist	FBPA coupling cs	EPAC1 antag	EPAC2 ag	USP1 inh	EPAC1 ag
COc1cc2nc3c(c([Si](C)(C)C(C)(C)C)c2cc1OC)Cn1c-3cccc1=O	·	-42	·	·	·	·
CCc1ccc(-n2c(SCC(=O)Nc3cc(C)[nH]n3)nc3[nH]ncc3c2=O)cc1	–	–	–	–	–	–
C[C@](N)(Cc1ccc(O)c(O)c1)C(=O)O	–	-57.6!	?	–	–	–
COc1ccc(OC)c(/C=N/c2oc(-c3ccco3)c(-c3ccco3)c2C#N)c1	–	-44	–	–	–	–
COc1ccc(C2C(C(=O)/C=C/c3ccco3)=C(O)C(=O)N2CCN2CCOCC2)cc1 (stereo not given)	–	–	–	–	–	–
O=C(/C=C/c1ccc(-c2ccccc2[N+](=O)[O-])o1)c1ccco1	–	–	50µM	–	–	–
Cc1ccccc1C1C(C#N)=C(N)N(N(C)C)C2=C1C(=O)CC(C)(C)C2 (stereo not given)	–	–	–	–	–	–
Cc1ccc(NC(=O)CN2c3cccc4cccc(c34)S2(=O)=O)cc1	–	·	–	–	–	–
O=C1C=C(O)c2ccccc2C1=O	·	–	·	·	·	·
C=CCN1C(=O)/C(=C/c2ccc(OCC(=O)O)cc2)S/C1=N/c1nccs1	50.1µM	–	–	–	–	–
COC(=O)c1[nH]c2cc(C)ccc2c1NC(=O)CN1CCCc2ccccc21	–	·	–	7.9µM	–	–
CC(=O)Nc1ccc(S(=O)(=O)N2CCN=C2SCc2ccc(C)cc2)cc1	–	·	–	–	–	–
Cc1ccc(C(=O)NCC(=O)OCC(=O)NCCNC(=O)COC(=O)CNC(=O)c2ccc(C)cc2)cc1	–	·	–	–	–	–
O=C1NC(=S)S/C1=C\c1ccc(SCc2ccccc2)o1	?	–	22µM	–	–	–
O=C(/C=C/c1ccc(O)c(O)c1)O[C@H](Cc1ccc(O)c(O)c1)C(=O)O	·	-35.1	·	·	·	·
Cc1[nH]n(C(N)=S)c(=O)c1C(c1ccccc1)C(C#N)C#N (stereo not given)	–	–	–	–	–	–
C=CCn1c(=O)[nH]c2nc3cc(N=CN(C)C)c(C)cc3nc2c1=O	–	–	–	?	?	–
CC1=CC(C)(C)N(C(=O)CCl)c2ccccc21	?	–	–	–	–	–
COc1cc2ccccc2cc1C(=O)N1CC(C)CC(C)C1 (stereo not given)	28µM	·	–	–	–	–
COc1cc(C2CC(=O)N3CN(c4ccccc4C)CSC3=C2C#N)cc(OC)c1OC (stereo not given)	·	-36	·	·	·	·
O=C(CSc1nc2nc(-c3cccs3)cc(C(F)(F)F)c2c(=O)[nH]1)Nc1ccc(F)c(F)c1	–	–	79µM	–	–	–
O=C1[C@@H]2[C@H]3[C@H](O)[C@H](O)C/C(=N/OC[C@@H](O)COCc4ccco4)[C@H]3CC[C@H]2C(=O)N1c1ccc(F)cc1F	·	-30	·	·	·	·
